HTT aggregate: inhibitors of mutant huntingtin aggregate formation in PC12 cells. hit rate 1.1% among 220,000. Potency, µM (top dose mostly 46.1 µM), inactives show at the highest dose activity change, negative = inhibition, usual class: inhibitors. PC12 HttQ103-GFP aggregates, Acumen cytometry, 40 h; further: on the % scale 0 is the no-effect control and ±100 the full control effect; nearly all actives have a fitted effect of over 60% in size
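Using laser scanning cytometry, GFP-positive aggregates were counted after lysis of PC12 cells induced with 100 nM tebufenozide to express HTT exon 1 Q103–GFP. Compounds were tested in titration.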
HTT ATP protect: cytoprotection in Huntington HTT-Q103 PC12 cell model. PC12 HTT-Q103 induced, cytoprotection, ATP luminescence, 40 h. Potency, µM (series often up to 56.4 µM), inactives show cytoprotection (ATP increase), actives largely listed as activators. hit rate 0.14% among 230,000; further: % of control where 0% means no effect; nearly all actives have a fitted effect of over 45% in size
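Compounds added alongside 100 nM tebufenozide, which induces toxic Q103 huntingtin exon 1-GFP in stable PC12 cells; surviving cells quantified by luminescent ATP measurement. Medium: phenol red-free DMEM, 5% equine and 5% calf serum.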
ERK EGF inh: EGF-driven ERK pathway inhibition; hit rate 0.41% among 130,000; Potency, µM (highest dose often 11.5 µM), for the others: top-dose activity change, negative = inhibition, actives largely listed as inhibitors; HEK293-V1b, EGF-stimulated phospho-ERK AlphaScreen;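 further: plate controls were stimulated vehicle wells for no effect and unstimulated vehicle basal for full effect; nearly all actives have a fitted effect of over 55% in size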
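HEK293 cells stably expressing V1b receptor, serum-reduced (1% FBS) overnight, pretreated 30 min with compound, then stimulated 5 min with 25 nM EGF; phospho-ERK detected by AlphaScreen SureFire. AC50 from Hill fits, normalized to DMSO and EGF.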
Active calls of the source: *; ? = inconclusive; . = not tested or not shown; [ ] = dose if it differs, or a comment. Rows were chosen to be rich in hits. Some 1.4% of all compounds tested hit in one or more screens of this group. The call rests on the fitted dose curve; in most records, active means well fitted curve in the direction sought with a large enough effect; inconclusive means small, poorly fitted or top-dose-only effect, or another doubt; inactive means no such curve, though single readings can be large; an effect the other way counts as inactive or inconclusive. Potency means the concentration at half of the fitted maximal effect.

SMILES | HTT aggregate | HTT ATP protect | ERK EGF inh
COc1ccc(NC(=O)N2CCCC3(CCN(C(C)=O)CC3)C2)cc1 | . | ? | -3%
C=CCOC(=O)C1=C(C)NC(C)=C(C(=O)OCC=C)C1/C=C/c1ccccc1 | 12% | -21% | 25µM*
CCc1cccc(CC)c1NC(=S)NCCc1c(C)[nH]c2ccc(C)cc12 | 6.3µM* | . | -2%
C[C@@H](C(=O)O)c1ccc(C[C@@H]2CCCC2=O)cc1 | . | 14%[1.9 µM] | .
CCOc1ccc(S(=O)(=O)Nc2ccc(O)c(Sc3ncn[nH]3)c2)cc1 | 3% | 32%[10 µM] | 13%
N#Cc1cccc(NC(=O)N2CCC3(CC2)CCN(C(=O)c2csnn2)CC3)c1 | . | -6% | 3%
O=C(Nc1ccccc1)Nc1cccc(C(F)(F)F)c1 | 22µM* | -80% | 9%
O=C(Nc1nc(COc2ccccc2)cs1)C12CC3CC(CC(C3)C1)C2 | 11µM* | -125% | .
C=CCNc1nc2c(c(=O)n(C)c(=O)n2C)n1CC | 13µM* | -28% | 6%
CCS(=O)(=O)c1c([N+](=O)[O-])ncn1C | 3.5µM* | . | 3%
c1ccc(-c2nnc(-c3ccccn3)nc2NC2CCCCC2)cc1 | 3.5µM* | -38%[10 µM] | .
c1cncc(-c2cc(-c3cc(-c4cccnc4)n[nH]3)[nH]n2)c1 | . | 0%[10 µM] | .
CCNc1nc(NCC)n2c(SCc3nc4ccccc4c(=O)[nH]3)nnc2n1 | 4% | 7%[10 µM] | .
Cc1ccnc(NC(=O)c2sc3cc(Cl)ccc3c2Cl)c1 | 5% | 4%[10 µM] | 4%
COCOc1c2c(c(OCOC)c3c(OCOC)cccc13)/C(=N/NS(C)(=O)=O)C1=C2CCCC1 | . | -23% | -10%
Cn1c(=S)c2[nH]c(SCCN3C(=O)c4ccccc4C3=O)nc2n(C)c1=O | . | 0%[10 µM] | .
O=C1/C(=C\c2ccc(-c3ccccc3[N+](=O)[O-])o2)C(c2ccccc2)=NN1c1ccccc1 | ? | 3%[10 µM] | 28µM*
COc1ccc(-c2cnnc(N/N=C/c3ccc(O)cc3)n2)cc1 | ? | . | 1%
O=C(CCn1cnc2ccccc21)N/N=C/c1ccccc1O | 10µM* | -30%[10 µM] | -1%
Cc1cc(OCc2cccc(Cl)c2)c(C)cc1CN1CCOCC1 | ? | 1.1µM* | -5%
O=C(Nc1nccs1)c1cnccn1 | -13% | 11%[10 µM] | 5%
CN(C)c1ncc2ncc(=O)n(CCC#N)c2n1 | . | -40% | 2%
N#CC1=C(SCC(=O)NC2CC2)NC(=O)C(C#N)C12CCCCC2 (configuration not stated) | -13% | -5% | .
COC(=O)C1=C(C(=O)OC)SC(=C2C(=S)C(C)(C)N(C(=O)C(C)C)c3ccccc32)S1 | ? | 10% | .
O=C(O)C(Cc1ccccc1)N1CCS(=O)(=O)CC1 (configuration not stated) | 5% | 2µM* | -1%
SMILES | HTT aggregate | HTT ATP protect | ERK EGF inh
O=S(=O)(O)[C@@H](c1ccccc1)[C@@H](O)c1ccccc1 | . | -6%[10 µM] | .
O=C(Nc1ccccc1)Nc1ncc([N+](=O)[O-])s1 | 11µM* | 14%[10 µM] | 10%
COc1ccc(CCN2C(=O)CC(N3CCOCC3)C2=O)cc1OC (configuration not stated) | -10% | 30%[10 µM] | 5%
Oc1cc(O)c2c(c1)OC(c1cc(O)c(O)c(O)c1)C(O)C2 (configuration not stated) | . | -58% | -2%
O=C(c1cccc(F)c1)N1CCC2(CC1)CN(Cc1ccccc1)C2 | . | 4% | -4%
Nc1ncnc2c1ncn2[C@@H]1O[C@H](COP(=O)(O)OP(=O)(O)CP(=O)(O)O)[C@@H](O)[C@H]1O | . | 3% | .
CCC1=C2CC[C@H]3C(=O)N(C)C(=O)[C@H]3[C@H]2[C@@]2(Cc3ccccc3)C(=NCCc3c[nH]c4ccccc34)OC(=O)N2C1=O | . | -3% | -1%
O=S(=O)(O)[C@@H](CO)c1ccccc1 (tested in a mixture with another compound) | . | 6%[10 µM] | .
Cc1cc(O)c(C(C)C)cc1N=Nc1ccccc1C(=O)O | 24%[9.22 µM] | 19%[10 µM] | -11%[57.5 µM]
COc1ccc([N+](=O)[O-])cc1NC(=S)NC(C)=O | ? | 24%[10 µM] | -5%
NC(=O)COC(=O)c1oc2ccccc2c1CSc1ccc(Cl)cc1 | 11µM* | 32%[10 µM] | 1%
O=[N+]([O-])c1cc(Cc2cc([N+](=O)[O-])c3cccnc3c2O)c(O)c2ncccc12 | . | -18%[10 µM] | .
C(=Nc1cnc2ccccc2c1)c1ccc2ccccc2n1 | . | 1%[10 µM] | .
Cc1cccc(Cc2cnc(N3C(=N)SC(C)C3=O)s2)c1 (configuration not stated) | 22µM* | -84% | -4%
O=C(NNc1ccccn1)C(c1ccccc1)c1ccccc1 | 0% | -16% | 0%
Cc1nn(Cc2ccc(Cl)cc2Cl)c(C)c1NC(=O)c1nn(C)cc1Cl | -2% | -3% | .
NCOC(=O)Cc1ccc(Br)cc1 | . | 14%[10 µM] | .
COc1cc(CSc2nnnn2-c2ccc(C)cc2)cc(OC)c1OC | 2.5µM* | -24%[0.074 µM] | .
O=C(Nc1nnc(C2=COCCO2)o1)c1ccc(S(=O)(=O)N2CCCCC2)cc1 | -12% | -25% | -2%
COC(=O)COc1ccc(S(=O)(=O)NCCC2=CCCCC2)cc1Cl | -10% | -7% | .
CC(C)CC(=O)Nc1ccc(C(=O)NNC(=S)NC(=O)C2CCCCC2)cc1 | 10µM* | 18% | .
COc1ccc(/C=C2\SC(=O)N(CC(=O)NNC(=O)c3ccccc3O)C2=O)cc1 | -7% | . | ?
CC[C@H]1C(c2cccc(Cl)c2)=NN(c2ccccc2)[C@@H]1CO | . | -330% | .
CSC(SC)=C(C#N)C(=O)c1ccccc1 | 7%[9.22 µM] | -32%[10 µM] | 25µM*
COc1cccc(-c2nn(-c3ccccc3)cc2C(=O)Nc2nccs2)c1 | ? | -46% | .
SMILES | HTT aggregate | HTT ATP protect | ERK EGF inh
O=c1c(-c2cc(F)cc(F)c2)nc2cncnc2n1Cc1ccccc1 | . | 12% | .
O=C(N(c1ccccc1)c1ccccc1)N(c1ccccc1)c1ccccc1 | 11%[9.22 µM] | -2%[10 µM] | -3%[57.5 µM]
O=C1/C(=C\c2ccco2)SC(=S)N1C1CCS(=O)(=O)C1 (configuration not stated) | 6%[9.22 µM] | 6%[10 µM] | -11%[57.5 µM]
O=C(O)[C@@H]1C[C@H](C(=O)O)N1 | . | . | -11%
COc1c(C2=CC(=O)N(C)C2=O)c2c(n1C)C(=O)c1ccccc1C2=O | . | 14µM* | -5%
O=C1c2ccccc2C(=O)C1Cc1cccc2ccccc12 | -6% | 4%[10 µM] | .
C=C1C(=O)OC2C1CC/C(C)=C/CCC1(C)OC21 (configuration not stated) | . | . | 15%
COc1cccc(Cn2c(=O)c(-c3cccc(Cl)c3)nc3cncnc32)c1 | . | 1% | -2%
CC(C)Cc1csc(NC(=O)c2ccc(Cl)cc2)c1C(=O)O | 22µM* | 11%[10 µM] | -2%
O=C(Nc1ccccc1)N1CC[C@@]2(CCCN(C(=O)c3csnn3)C2)C1 | . | -6% | -7%
COC(=O)c1csc(C(=O)c2c[nH]c3ccccc23)n1 | . | 29% | .
CC(C)C[C@@H](NC(=O)[C@@H](Cc1ccccc1)NC(=O)c1cnccn1)B(O)O | -18% | -83% | .
COc1cccc(/C=N/NC(=O)C(C)n2nc(C)c([N+](=O)[O-])c2C)c1O (configuration not stated) | 16µM* | -62%[10 µM] | -1%
Cc1nc(N2CCOCC2)c2nc(-c3ccccc3)n(CCN3CCOCC3)c2n1 | . | -10% | -2%
COc1ccc(NC(=O)c2ccco2)cc1NC(=O)c1cccnc1 | 3.2µM* | -14%[0.074 µM] | .
CCCCCCc1cc2cc(-c3nnc(-c4cc(OC)c(OC)c(OC)c4)o3)c(=O)oc2cc1O | 2.8µM* | -4%[10 µM] | 11%
COc1ccc(-c2cc(=O)c3ccc(F)cc3[nH]2)cc1 | . | -23%[96.6 µM] | .
O=C(c1cnccn1)N1CCC2(CC1)CN(Cc1ccccc1)C2 | . | -31% | -2%
c1ccc2c(c1)OCC(c1csc3ncnc(N4CCCCC4)c13)O2 (configuration not stated) | 11µM* | 24%[10 µM] | -1%
Cc1ccc(-c2[nH]ncc2/C=N/n2c(COc3ccccc3)nc3ccccc3c2=O)cc1 | 3% | -23%[10 µM] | 6%
COc1ncc2nc(-c3ccc(Cl)cc3)c(=O)n(Cc3cccs3)c2n1 | . | 2% | .

Compound activity (PubChem)
